KinaseGlo FLuc: Kinase-Glo luciferase inhibition (counter-screen) | Potency, µM (titrated, usually from 38.3 µM), usual class: inhibitors | 200,000 compounds, 0.28% hits | Kinase-Glo luciferase, ATP luminescence, 8 min | AID 1379; also: nearly all actives have a fitted effect of over 60% in size
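Light output from Kinase-Glo luciferase with luciferin and 10 uM ATP in 50 mM imidazole pH 7.2, KCl, MgCl2, Tween 20, BSA; compound pin-delivered, 8-min ambient incubation, then luminescence read.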
NPC1 promoter act: activates the NPC1 promoter | Huh7 NPC1 promoter luciferase reporter, 24 h | Potency, µM (doses to about 9.22 µM), usual class: activators | 320,000 compounds, 2.4% hits; also: nearly all actives have a fitted effect of over 60% in size
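Readout is luciferase luminescence, reflecting NPC1 promoter activation in stably transfected Huh7 cells after 24 h compound exposure at 37 °C in reduced-serum medium with 10% FBS.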
SMN2 splice enh: increases expression of the SMN2 splice variant; HEK293 SMN2-luciferase splicing reporter, luminescence, 30-36 h; Potency, µM (highest dose often 46.1 µM), usual class: activators; 210,000 compounds, 2.8% hits; AID 1458; also: nearly all actives have a fitted effect of over 55% in size
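qHTS luciferase splicing reporter: luminescence rises when SMN2 exon 7 is included in transfected HEK293 cells. Compound exposure lasted 30-36 h at 37C, with 4.5 mM final sodium butyrate as control, followed by a ONE-Glo read.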
Rab9 prom act: activators of Rab9 promoter | Potency, µM (highest dose often 9.22 µM), actives largely listed as activators | Huh7 Rab9 promoter-luciferase reporter, luminescence, 24 h | AID 485297 | 320,000 compounds, 2.8% hits; also: nearly all actives have a fitted effect of over 60% in size
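Huh7 cells stably carrying Rab9 promoter–luciferase reporter, plated 1500 cells/well, compound added after 2 h and incubated 24 h at 37 °C; luciferase luminescence then read after 10 min with detection reagent.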
FLuc modulator: counter-screen for miR-21 project: firefly luciferase inhibitors or activators; purified FLuc, Km substrates, luminescence inhibition; Potency, µM (highest dose often 57.5 µM), actives largely listed as inhibitors; 360,000 compounds, 6.9% hits; P08659; also: nearly all actives have a fitted effect of over 55% in size
Target sequence (P08659 whole entry, looked up): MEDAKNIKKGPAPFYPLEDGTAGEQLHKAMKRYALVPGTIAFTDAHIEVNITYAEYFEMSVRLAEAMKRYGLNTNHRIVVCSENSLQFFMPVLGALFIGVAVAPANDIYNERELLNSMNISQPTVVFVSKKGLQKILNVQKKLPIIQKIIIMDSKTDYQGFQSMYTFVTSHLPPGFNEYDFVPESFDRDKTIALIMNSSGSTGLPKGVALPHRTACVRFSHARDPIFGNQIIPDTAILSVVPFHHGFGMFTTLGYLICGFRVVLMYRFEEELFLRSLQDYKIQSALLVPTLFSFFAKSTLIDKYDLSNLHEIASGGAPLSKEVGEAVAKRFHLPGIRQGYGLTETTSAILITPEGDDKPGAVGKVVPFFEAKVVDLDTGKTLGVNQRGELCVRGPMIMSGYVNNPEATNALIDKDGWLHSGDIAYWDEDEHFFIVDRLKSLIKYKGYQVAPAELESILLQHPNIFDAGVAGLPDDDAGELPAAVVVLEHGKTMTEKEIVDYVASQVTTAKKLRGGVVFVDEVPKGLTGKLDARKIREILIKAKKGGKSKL
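Purified P. pyralis luciferase (10nM final) with 10uM D-luciferin and 10uM ATP (Km levels) in 50mM Tris acetate pH 7.5, 10mM Mg acetate, 0.01% Tween-20, 0.05% BSA; qHTS 6-point titration, ~60 µM downward; luminescence read.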
A number is an active result; i = inactive; ? = inconclusive; nt = no result given; [ ] = another dose, or the depositor's remark. The list is not random: actives were taken first. Their share in the collection is about 7.3%. Calls follow the shape of the dose curve; as a rule, active = well fitted curve in the direction sought with a large enough effect; inconclusive = small, poorly fitted or top-dose-only effect, or another doubt; inactive = no such curve, though single readings can be large; an effect the other way counts as inactive or inconclusive.

SMILES	KinaseGlo FLuc	NPC1 promoter act	SMN2 splice enh	Rab9 prom act	FLuc modulator
Cc1c(C(=O)NC2CCC(C)CC2)oc2ccccc12 (centres undefined)	nt	3.16µM	nt	2.82µM	9.53µM
COc1cccc(NC(=O)C2CCC2)c1	nt	i	nt	i	i
O=C(OCc1nc2ccccc2s1)c1ccccc1O	i	i	i	i	8.5µM
COc1ccc(/C=N\NC(=O)c2ccccc2)cc1COc1ccccc1	nt	i	nt	i	i
Cc1cc(C)cc(NC(=O)CCCn2c3ccccc3c(=O)c3ccccc32)c1	nt	nt	i	nt	i
CC(C)Oc1ccc(Cn2c(=O)sc3ccccc32)cc1	i	i	i	i	i
C=CCc1ccc(OCC(O)COCC)c(OC)c1 (centres undefined)	i	?	13µM	?	19µM
O=S1(=O)CCN(Cc2csc(-c3cccs3)n2)CC1	nt	1.26µM	nt	1.78µM	19µM
CC(OC(=O)c1cc(O)c2ccccc2c1O)C(=O)Nc1ccc(C(N)=O)cc1 (centres undefined)	nt	i	nt	i	8.5µM
C/C(=N\Nc1nc2c(s1)CCCC2)c1ccc(Cl)cc1	i	i	i	i	19µM
CCc1c(C)sc(NC(=O)c2cccs2)c1C#N	i	?	11µM	?	7.6µM
COc1cc(OC)c(C2C=C(c3ccc(C)cc3)Nc3c(C(=O)Nc4ccccc4)cnn32)cc1OC (centres undefined)	nt	nt	nt	nt	i
COC(=O)c1cccc(NC(=O)Cc2coc3cc(OC)ccc23)c1	i	i	i	?	16.9µM
Cc1cccc(N2CCN(C(=O)CN3C(=O)C4CC=CCC4C3=O)CC2)c1C (centres undefined)	i	?	i	3.2µM	17µM
CCCNC(=O)c1c(NC(=O)c2ccccc2)sc2c1CCC(C(C)(C)C)C2 (centres undefined)	nt	nt	i	nt	i
CC(C)CCOc1ccc(Cn2c(=O)oc3ccccc32)cc1	nt	nt	i	nt	i
CCC(=O)N1CCN(c2nc3c(C)cccc3s2)CC1	nt	nt	nt	nt	i
O=C(/C=C/Nc1ccc(F)cc1)c1ccc(Oc2ncccn2)cc1	i	i	i	?	?
C=CCC(C)(O)c1ccsc1 (centres undefined)	i	nt	i	nt	nt
O=C(/C=C/c1ccccc1[N+](=O)[O-])OCC(=O)c1ccccc1	i	i	i	i	23.9µM
CN(C)c1ccc(NC(N)=S)cc1	i	i	?	i	i
Cc1ccccc1OCC(=O)Nc1nnc(S(=O)(=O)N2CCCCCC2)s1	nt	nt	nt	nt	i
COc1ccc(/C=C/C(=O)Nn2cnnc2)cc1	i	i	i	i	15µM
CCOc1ccc(/C=N/NC(=O)c2ccc(Cn3cc([N+](=O)[O-])cn3)o2)cc1	i	nt	i	nt	4.8µM
c1ccc(-c2noc(C3CCCCC3)n2)nc1	?	?	11µM	2.8µM	11µM
SMILES	KinaseGlo FLuc	NPC1 promoter act	SMN2 splice enh	Rab9 prom act	FLuc modulator
COc1ccc(Cn2cccc(NC(=O)Nc3ccc(F)cc3)c2=O)cc1	i	i	nt	i	?
CCOC(=O)c1c(Nc2ccc(OCC)cc2)nnc(-c2ccccc2)c1-c1ccccc1	nt	nt	i	nt	i
Cc1cc2c(cc1NS(=O)(=O)c1cccc(C#N)c1)n(C)c(=O)c(=O)n2C	nt	nt	nt	nt	i
COc1cccc(/C=C2\SC(=O)N(CCC(=O)NCCCn3ccnc3)C2=O)c1	nt	i	nt	i	?
COc1ccc(OC)c(NC(=O)Cn2c(=O)cc(-c3ccccc3)c3c(C)nn(C)c32)c1	nt	nt	nt	nt	i
Cc1cc(Cl)c2oc(C(=O)NCCC3CCCCO3)c(C)c2c1 (centres undefined)	nt	?	nt	?	21µM
O=C(O)c1cccc(NC(=O)c2ccc3c(c2)C(=O)N(c2ccccc2)C3=O)c1	nt	i	nt	i	0.269µM
O=C(Nc1nc(=O)c2ccccc2s1)c1ccccc1	i	i	i	i	4.3µM
CNc1c([N+](=O)[O-])cnn1-c1ccccc1Cl	i	i	i	i	15.1µM
Cc1ccc2c(=O)cc(C(=O)Nc3nnc(CC(C)C)s3)oc2c1C	nt	nt	i	nt	?
COc1ccc(C(=O)Nc2cccc(-c3cn4ccsc4n3)c2)c(OC)c1	nt	nt	nt	nt	2.7µM
CCc1nn(CC(=O)NCCCc2ccccc2)c(=O)c2cc3ccccc3n12	nt	nt	i	nt	i
Cc1ccc(C(=O)Nc2cccc(C(=O)NC3CCCC3)c2)cc1	nt	?	nt	?	12µM
O=c1oc(/C=C/c2ccc([N+](=O)[O-])s2)nc2ccccc12	nt	?	nt	i	?
Cn1nc(C(=O)Nc2nc3ccccc3[nH]2)ccc1=O	i	?	13µM	2.2µM	17µM
Cc1ccc(C(=O)COC(=O)c2cc(Cl)nc3ccccc23)cc1C	i	i	i	i	15.1µM
Cc1ccc(COc2ccc3c(c2)OCO3)cc1	nt	2.24µM	nt	3.98µM	1.2µM
COC(=O)CN1C(=O)S/C(=C/c2cc(C)n(C)c2C)C1=O	i	4µM	i	3.5µM	9.5µM
CCOc1ccc(-c2nnc(-c3cccs3)o2)cc1OCC	i	3.5µM	i	?	?
O=C(NCc1ccccc1)c1ccc(-c2ccccc2F)o1	i	i	32µM	?	13µM
Nc1nc(SCc2ccc([N+](=O)[O-])cc2)c2ncn([C@@H]3O[C@H](CO)[C@H](O)[C@H]3O)c2n1	i	nt	?	nt	nt
CC(=O)Nc1ccc(/C=N/NC(=O)c2cc3cc(C)ccc3nc2C)cc1	i	i	i	i	6µM
COc1ccccc1OCC(=O)N/N=C1\CCCCc2ccccc21	nt	i	nt	i	i
COc1ccc(CNC(=O)CSc2ncc(S(=O)(=O)c3ccc(Br)cc3)c(=O)[nH]2)cc1	nt	nt	i	nt	?
O=C(NNC(=O)c1ccccc1Cl)c1csc(N2CCOCC2)n1	nt	i	nt	i	?
SMILES	KinaseGlo FLuc	NPC1 promoter act	SMN2 splice enh	Rab9 prom act	FLuc modulator
COc1ccc(C(=O)Cc2ccc3c(c2)OCO3)c(O)c1	i	2.8µM	5.6µM	4µM	2.7µM
CCOc1ccc(Nc2cc(C)nc(N3CCOCC3)n2)cc1	i	i	i	i	i
O=C(NCCSCc1ccco1)Nc1cc(Cl)cc(Cl)c1	nt	i	nt	i	27µM
CCOCCCn1c(=N)c(C(=O)NC(C)c2ccccc2)cc2c(=O)n3cccc(C)c3nc21 (centres undefined)	nt	nt	i	nt	i
COCCNC(=O)CCCn1c(SCc2ccccc2Cl)nc2c(sc3ccccc32)c1=O	nt	nt	nt	nt	i
COc1cc(NC(=O)NCCn2nnc3cc(S(=O)(=O)N(C)C)ccc32)cc(OC)c1	nt	nt	nt	nt	i
O=C(c1cccs1)N(Cc1cccnc1)c1nc2ccc(F)cc2s1	nt	nt	nt	nt	i
Nc1cccc(-c2nc3ccc(N)cc3s2)c1	12.6µM	?	12.6µM	?	0.269µM
COc1ccc(/C=C2\N=C3CCCCCN3C2=O)cc1	i	i	?	i	15µM
CCOC(=O)CSc1nnc(-c2ccc(Cl)cc2Cl)o1	i	i	i	i	8.5µM
CS(=O)(=O)c1ccc2nc(NC(=O)CS(=O)(=O)Cc3ccccc3)sc2c1	i	i	i	i	17µM
COc1cc(C(=O)Nc2ccc(NC(=O)c3ccc(C(C)(C)C)cc3)cc2)cc(OC)c1OC	nt	nt	i	nt	i

Bioassay records from PubChem BioAssay.
